Test results: the supplement of paper PMC10981050
“And” between values parts separate entries of the source, which are not always exact repeats. Equal entries are not always repeated.

Experiments:
Test in all cases: cell viability relative to vehicle control; higher = less cytotoxic
Conditions in all cases: 10 µM
K562 = test system: K562
How it was run: (§1)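 After removal of identity-inconsistent compounds, the Selleck bioactive, kinase and epigenetic probe libraries were screened on CRISPR-edited mutant clones and isogenic wild-type clones of four leukaemia lines. Plates were 384-well, each well holding 2000 cells in 50 µL medium and receiving a single 10 µM acoustically dispensed dose. CellTiter-Glo luminescence was read 48 h later, after the supernatant was taken off. Genedata Screener was used to express viability as percent of the on-plate vehicle control.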

MARIMO = test system: MARIMO
How it was run: as §1

MOLM14 = test system: MOLM14
How it was run: as §1

OCI-AML2 = test system: OCI-AML2
How it was run: as §1

SMILES	cell viability (K562; SRSF2 genotype: SRSF2 P95H/wt)	cell viability (K562; SRSF2 genotype: SRSF2 wt/wt)	cell viability (MARIMO; SRSF2 genotype: SRSF2 P95H/wt)	cell viability (MARIMO; SRSF2 genotype: SRSF2 wt/wt)	cell viability (MOLM14; SRSF2 genotype: SRSF2 P95H/wt)	cell viability (MOLM14; SRSF2 genotype: SRSF2 wt/wt)	cell viability (OCI-AML2; SRSF2 genotype: P95H/wt)	cell viability (OCI-AML2; SRSF2 genotype: wt/wt)
Oc1ncnc2[nH]ncc12 [Allopurinol (Zyloprim)]	99% and 99.5%	104%	97.1%	98.3%	99.3%	96%	101%	104%
C=CCc1ccc(O)c(-c2ccc(O)c(CC=C)c2)c1 [Honokiol]	84.9% and 87.5%	83.8%	84.5%	92.7%	85.5%	98.9%	66.7%	72.3%
Nc1cccc(S(=O)(=O)N2CCCN(S(=O)(=O)c3ccc4c(c3)OCCO4)CC2)c1	90.8% and 101%	101%	96.3%	98.8%	90.5%	97.7%	101%	97.5%
Cc1cnc(-c2cc(N3CCN(C(=O)CCS(C)(=O)=O)CC3)ncc2Cl)c(C)c1	98.7% and 98.8%	96.3%	101%	110%	100%	104%	96.2%	105%
C=CC(=O)Nc1ccc(CN2C(=O)N(c3cc(OC)cc(OC)c3)Cc3cnc(Nc4ccc(N5CCN(C)CC5)cc4)nc32)cc1	66.2% and 73.3%	77.8%	81.2%	78.8%	37.9%	40.1%	25.8%	34.5%
CCc1ccc(-c2nc(CSCC(=O)NCCc3ccccc3)c(C)o2)cc1	89.7% and 94%	94.9%	84.1%	99.9%	87.5%	96.8%	74.5%	91.2%
CCCCCCCCCC(=O)N[C@@H](Cc1c[nH]c2ccccc12)C(=O)N[C@H](CC(N)=O)C(=O)N[C@@H](CC(=O)O)C(=O)N[C@@H]1C(=O)NCC(=O)N[C@@H](CCCN)C(=O)N[C@@H](CC(=O)O)C(=O)N[C@H](C)C(=O)N[C@@H](CC(=O)O)C(=O)NCC(=O)N[C@H](CO)C(=O)N[C@@H]([C@H](C)CC(=O)O)C(=O)N[C@@H](CC(=O)c2ccccc2N)C(=O)O[C@@H]1C [Daptomycin]	94.1% and 95.3%	95%	94%	103%	99%	96.5%	96%	103%
COc1cc2c(c(OC)c1OC)-c1c(cc3c(c1OC)OCO3)C[C@H](C)[C@](C)(O)[C@H]2OC(=O)c1ccccc1 [Schisantherin A]	102% and 111%	97.5%	89.3%	102%	100%	102%	106%	102%
C=Cc1c(C)c2cc3nc(cc4[nH]c(cc5nc(cc1[nH]2)C(C)=C5CCC(=O)O)c(CCC(=O)OC)c4C)C1(C)C3=CC=C(C(=O)OC)C1C(=O)OC (stereo unspecified) [Verteporfin (Visudyne)]	68.3% and 75.3%	70.6%	87.7%	85.2%	80.2%	59.8%	69.7%	77.9%
CNC(=O)c1c(F)cccc1Nc1nc(Nc2cc3c(cc2OC)CCN3C(=O)CN(C)C)nc2[nH]ccc12	6.79% and 7.34%	5.25%	46.2%	38.8%	0.66%	0.35%	0.91%	1.46%
CO[C@H]1O[C@@H]2O[C@@]3(C)CC[C@H]4[C@H](C)CC[C@@H]([C@H]1C)[C@@]24OO3 [Artemether]	84.4% and 83.7%	80.4%	81%	90.5%	85.6%	90.1%	86.3%	86.6%
CC12CCC(CC1=O)C2(C)C (stereo unspecified) [Camphor]	102%	103%	104%	108%	105%	104%	102%	99.1%
CSc1ccc(C(=O)/C=C/c2cc(C)c(OC(C)(C)C(=O)O)c(C)c2)cc1 [Elafibranor]	91.2% and 99.2%	88.1%	91.3%	91%	34.2%	30%	61.7%	57%
O=C(Nc1ccc(S(=O)(=O)Nc2ccccc2Cl)c(Cl)c1)c1ccccn1	98.1% and 99%	99.7%	95.6%	101%	97.6%	98.3%	103%	104%
CN1CCN(Cc2ccc(NC(=O)Nc3ccc(Oc4ccnc(N)n4)cc3)cc2C(F)(F)F)CC1	31.7% and 37.7%	22.2%	6.8%	2.68%	1.79%	0.67%	1.64%	10.3%
COC(=O)[C@H](c1ccccc1Cl)N1CCc2sccc2C1 [Clopidogrel (Plavix)]	98.2% and 98.5%	94.4%	78.9%	101%	94.1%	96.9%	85.4%	93.4%
O=C(O)Cc1cccc2ccccc12 [1-Naphthaleneacetic acid]	98% and 100%	98.1%	95.7%	98.3%	106%	97.5%	104%	97.4%
O=c1c(-c2ccc(O[C@@H]3O[C@H](CO)[C@@H](O)[C@H](O)[C@H]3O)cc2)coc2cc(O)cc(O)c12 [Sophoricoside]	104% and 106%	116%	106%	103%	100%	104%	109%	105%
CCC(C)SSc1ncc[nH]1 (stereo unspecified)	14.2% and 15.1%	11.6%	6.03%	4.97%	1.56%	3.76%	4.83%	3.63%

SMILES	cell viability (K562; SRSF2 genotype: SRSF2 P95H/wt)	cell viability (K562; SRSF2 genotype: SRSF2 wt/wt)	cell viability (MARIMO; SRSF2 genotype: SRSF2 P95H/wt)	cell viability (MARIMO; SRSF2 genotype: SRSF2 wt/wt)	cell viability (MOLM14; SRSF2 genotype: SRSF2 P95H/wt)	cell viability (MOLM14; SRSF2 genotype: SRSF2 wt/wt)	cell viability (OCI-AML2; SRSF2 genotype: P95H/wt)	cell viability (OCI-AML2; SRSF2 genotype: wt/wt)
CC=C(C)C(=O)O [S3803 Angelic acid.cdx]	106% and 99.5%	103%	106%	108%	104%	100%	103%	108%
COc1nc2ccc(Br)cc2cc1[C@@H](c1ccccc1)[C@@](O)(CCN(C)C)c1cccc2ccccc12 [Bedaquiline]	74.8% and 74.5%	85.4%	70.4%	69.3%	51.8%	75.5%	38.5%	55.4%
O=C(CCc1ccc(O)cc1)c1c(O)cc(O)cc1O[C@@H]1O[C@H](CO)[C@@H](O)[C@H](O)[C@H]1O [Phlorizin (Phloridzin)]	104% and 94.2%	92.3%	93%	102%	92.2%	94.8%	90.1%	91.7%
O=[N+]([O-])c1cn2c(n1)OC[C@@H](OCc1ccc(OC(F)(F)F)cc1)C2	94.3% and 98.1%	91.8%	92.7%	101%	97.8%	97.5%	98.9%	99.5%
CCCCC(=O)N(Cc1ccc(-c2ccccc2-c2nnn[nH]2)cc1)[C@H](C(=O)O)C(C)C [Valsartan (Diovan)]	102% and 98.1%	105%	102%	112%	104%	106%	101%	112%
CC(C)(O)CNc1nc(Nc2ccnc(C(F)(F)F)c2)nc(-c2cccc(C(F)(F)F)n2)n1 [AG-221 (Enasidenib)]	102% and 103%	103%	93.1%	99.8%	97.8%	110%	84.6%	89.4%
C=C(C)[C@@H]1CC[C@]2(C(=O)O)CC[C@]3(C)[C@H](CC[C@@H]4[C@@]5(C)CC[C@H](O)C(C)(C)[C@@H]5CC[C@]43C)[C@@H]12 [Betulinic acid]	72% and 77.2%	80.1%	82.3%	51.4%	86.7%	89.3%	61.9%	65%
Cc1cc(/C=C2/SC(=S)NC2=O)c(C)n1-c1cccnc1 [Optovin]	85.7% and 83.4%	85%	92.2%	102%	89.3%	90.5%	107%	97.2%
CCNC1(C(N)=O)CCN(c2ncnc3c2nc(-c2ccccc2Cl)n3-c2ccc(Cl)cc2)CC1	79.4% and 80.8%	79.1%	83.1%	101%	78.2%	84.3%	88.2%	93%
CCN1C(=O)CNc2ncc(-c3ccc(-c4nc[nH]n4)nc3C)nc21	13.8% and 18.5%	23.9%	27.5%	27.6%	9.85%	11.8%	8.07%	16.1%
Cc1cc(Nc2ncnc3ccc(-c4ccc(CNCCS(C)(=O)=O)o4)cc23)ccc1Oc1ccn2ncnc2c1 [HER2 Inhibitor 1]	96.3% and 102%	105%	107%	108%	93%	101%	95.7%	89.6%
C=CCc1ccc(O)c(-c2cc(CC=C)ccc2O)c1 [Magnolol]	85.6% and 95.6%	96.6%	99.5%	112%	93.9%	103%	86.2%	106%
CC[C@H]1OC(=O)[C@H](C)[C@@H](O[C@H]2C[C@@](C)(OC)[C@@H](O)[C@H](C)O2)[C@H](C)[C@@H](O[C@@H]2O[C@H](C)C[C@H](N(C)C)[C@H]2O)[C@](C)(O)C[C@@H](C)/C(=N\OCOCCOC)[C@H](C)[C@@H](O)[C@]1(C)O [Roxithromycin (Roxl-150)]	104% and 106%	94.9%	103%	105%	101%	100%	93.6%	105%
COCCCc1sc(-c2ccccc2)nc1C(=O)Nc1ccccc1-c1nc2cc(CN3CCCC3)cnc2s1	75.7% and 55.8%	76.6%	82.7%	83.6%	76.7%	92.5%	52.1%	76.2%
NC(=O)N1c2ccccc2C=Cc2ccccc21 [Carbamazepine (Carbatrol)]	95.3% and 86.7%	90.3%	81.3%	97.6%	88.3%	87.9%	92%	104%
NC1CC1c1ccc(-c2cccc(O)c2)cc1 (stereo unspecified)	96.2% and 104%	97.1%	88.3%	106%	99.4%	99.1%	87%	92%
COc1cc(C[C@H](C)[C@H](C)Cc2ccc3c(c2)OCO3)ccc1O [Anwuligan]	88.8% and 87%	87.9%	87%	94.9%	88.3%	83.1%	76.8%	83.5%
O=C(O)[C@H]1CSC(c2nc3ccc(O)cc3s2)=N1 [D-Luciferin]	90.6% and 83.7%	92.3%	82.4%	92.8%	85.8%	90.7%	86.7%	87.9%
